The whole screen tested about 16,000 compounds, of which about 5,700 (36%) were called active. Inconclusive results (about 24%) are left out. Some of the results follow. A number with no mark means an inactive call. Calls follow the shape of the dose curve; as a rule, active = well fitted curve in the direction sought with a large enough effect; inconclusive = small, poorly fitted or top-dose-only effect, or effect the other way; inactive = no such curve, though single readings can be large or run the other way.
Biological target: Cytochrome P450 1A2 (Homo sapiens) (UniProt P05177)
Sequence (P05177 whole entry, looked up): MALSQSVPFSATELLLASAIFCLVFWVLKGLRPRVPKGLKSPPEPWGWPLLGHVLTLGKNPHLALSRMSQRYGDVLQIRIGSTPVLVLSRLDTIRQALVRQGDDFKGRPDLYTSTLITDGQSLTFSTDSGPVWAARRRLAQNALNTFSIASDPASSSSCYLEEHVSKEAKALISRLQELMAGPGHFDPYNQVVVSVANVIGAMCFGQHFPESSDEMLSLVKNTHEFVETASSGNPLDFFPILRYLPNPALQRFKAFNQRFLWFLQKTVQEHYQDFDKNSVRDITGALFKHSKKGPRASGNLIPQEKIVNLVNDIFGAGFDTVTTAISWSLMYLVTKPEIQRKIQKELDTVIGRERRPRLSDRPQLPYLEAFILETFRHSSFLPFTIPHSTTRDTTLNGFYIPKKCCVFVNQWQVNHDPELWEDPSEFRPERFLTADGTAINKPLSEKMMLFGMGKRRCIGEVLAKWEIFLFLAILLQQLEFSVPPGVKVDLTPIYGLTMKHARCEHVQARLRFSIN
Experiment: Cytochrome panel assay with activity outcomes
Conditions: recombinant CYP, pro-luciferin dealkylation, luminescence, p450-cyp1a2; series mostly up to 57.1 µM
% is scaled to controls: 0 for no effect and ±100 for the full control effect.

Compound	AC50	activity, negative = inhibition
Oc1oc(-c2ccccc2)nc1C=Nc1ccccc1	0.316 µM (active)	
O=C(O)[C@H]1CCCN(CCC=C(c2ccccc2)c2ccccc2)C1	inactive	
CCCCC#Cc1nc(N)c2ncn([C@@H]3O[C@@H](C(=O)NCC)[C@H](O)[C@@H]3O)c2n1	inactive	
Cc1c(/C=N/NC(=O)c2ccc3c(c2)OCO3)cnn1C	14.1 µM (active)	
CC(C)(C)NCC[C@@H](O)c1cc(C(F)(F)F)nc2c(C(F)(F)F)cccc12		-9.91% [at 2.29 µM]
COC(=O)C(C)(C(=O)OC)c1ccc([N+](=O)[O-])cn1	inactive	
CS(=O)(=O)N1CCC[C@@]2(CCN(c3ccncc3)C2)C1	inactive	
N[C@H](C(=O)O)[C@@H]1C[C@@H]1C(=O)O	inactive	
Cc1cccc(C)c1OCC(O)CNC(C)(C)C (stereo not drawn)	inactive	
NS(=O)(=O)c1ccc(N=Nc2c(O)c(C(=O)O)cc3ccccc23)cc1		-20.8% [at 11.4 µM]
Cc1ccc(/C=C/c2nnc(-c3cccs3)o2)cc1	8.91 µM (active)	
COc1ccc(-c2ccc(N)[n+](CCCC(=O)O)n2)cc1	inactive	
c1csc(CNc2ncncc2-c2ccoc2)c1	2 µM (active)	
Nc1ccc2c3c(cccc13)C(=O)NC2=O	1 µM (active)	
O=C(O)c1ccc2c(c1)C(=O)N(C(Cc1ccc(O)cc1)C(=O)O)C2=O (stereo not drawn)	inactive	
CC[C@H](CO)NCCN[C@@H](CC)CO	inactive	
CNc1nc(-c2ccccc2C)nc2ccccc12	0.501 µM (active)	
Cn1c(=O)n(C)c2cc(S(=O)(=O)O)ccc21	inactive	
CCCCN1C(=O)C(NC(=O)C2CC2)(C(F)(F)F)C2=C1CC(C)(C)CC2=O (stereo not drawn)	inactive	
CN(C)CC[C@H](c1ccc(Cl)cc1)c1ccccn1	inactive	
O[C@H](CNc1ccccn1)c1ccccc1		-29.6% [at 11.4 µM]
Cc1ccc(N(C(=O)c2csnn2)C(C(=O)NC(C)(C)C)c2cccs2)cc1 (stereo not drawn)	inactive	
CC(=O)c1ccc(S(=O)(=O)NC(=O)NC2CCCCC2)cc1		-6.56% [at 25.6 µM]
Cc1ccc(C(=O)Nc2ccc(Cc3ccncc3)cc2)cc1[N+](=O)[O-]	0.282 µM (active)	
O=C(O)CCC(=O)N1CCc2cc(S(=O)(=O)N3CCCCC3)ccc21	inactive	
CC(C)(C)NC(=O)CN(Cc1cccs1)C(=O)CCC(=O)Nc1nccs1	inactive	

Compound	AC50	activity, negative = inhibition
CCOc1ccc(CNC(=O)C2CC(=O)N(C3CCCC3)C2)cc1OC (stereo not drawn)	inactive	
Cc1noc(C)c1-c1cc(N(C)Cc2ccco2)ncn1	3.16 µM (active)	
CCOc1ccc(C(F)(F)F)cc1NC(C)=O	0.1 µM (active)	
CC(C)n1nnnc1SCC(=O)c1ccc2c(c1)OCCO2	5.01 µM (active)	
O=Nc1ccc(NOC(=O)c2ccc(Br)cc2)cc1	inactive	
Cc1ccc(C(=O)NCCNC(=O)CN2CCOCC2)cc1	inactive	
COc1ccc(C(=O)OC(C)CN2CCN(C)CC2)cc1OC (stereo not drawn)	inactive	
CC(=O)N1CCC(=O)N(C(C)C)c2ccccc21	inactive	
COc1cc2c(cc1NC(=O)Nc1ccccc1)oc1ccccc12	2 µM (active)	
CCS(=O)(=O)NCCc1cc2ccc(C)cc2[nH]c1=O	20 µM (active)	
O=C(O)/C=C/C(=O)Nc1ccccc1-c1ccccc1	inactive	
Cc1ccc2nc(SCc3nc4c(cnn4-c4ccccc4)c(=O)[nH]3)[nH]c2c1	12.6 µM (active)	
CCc1ccc(N(C(=O)c2ccoc2C)C(C(=O)NC2CCCC2)c2ccc(OC)cc2)cc1 (stereo not drawn)	inactive	
CCCNC(=O)OC[C@@H]1O[C@H](CCO/N=C\[C@@H](C)[C@H](OCc2ccccc2)C(C)C)C=C[C@@H]1Oc1ccc(OC)cc1		-5.94% [at 11.4 µM]
COCC(=O)N1CCC2(CCCN(Cc3ccccc3OC)C2)CC1	inactive	
CO[C@H]1COC(=O)[C@H]2CCCN2C(=O)C/C=C\[C@@H](C)[C@H](OC)COC(=O)[C@@H](OCc2ccccc2)/C=C\[C@@H]1C		-3.46% [at 11.4 µM]
CN(C)C(=O)c1ccc(-c2nccc(-n3ccnc3)n2)cc1	15.8 µM (active)	
COc1cccc([C@@H]2Oc3ccc(OC)cc3/C(=N/O[C@@H](C)c3cn([C@H]4COC[C@H]4O)nn3)[C@@H]2O)c1		8.26% [at 11.4 µM]
CC(=O)N(/N=C/c1cccc(C)c1)c1nc(-c2ccc(Br)cc2)cs1	1.41 µM (active)	
Brc1ccc2ncnc(Nc3cccc4ccccc34)c2c1	1.58 µM (active)	
CN(C)c1ccc(-c2cncnc2Nc2ccccc2)cc1	0.398 µM (active)	
CC(C)c1ccc(CNc2cc(N3CCCC3)ccc2[N+](=O)[O-])cc1	3.16 µM (active)	
CCCNc1nc(NCC)nc(OC)n1	11.2 µM (active)	
O=C(NCC(c1cccnc1)N1CCOCC1)Nc1ccccc1 (stereo not drawn)	inactive	
O=C(O)CCCCCNC(=O)c1ccccc1Br	inactive	
COc1ccc(O[C@H]2C=C[C@@H](c3ccccc3)O[C@H]2CO/N=C(/C)CCC(=O)OC[C@@H]2O[C@H](C#Cc3ccccc3)C=C[C@@H]2Oc2ccc(C)cc2)cc1		-5.99% [at 11.4 µM]

Compound	AC50	activity, negative = inhibition
COC(=O)[C@@]1(Cc2ccccc2)[C@H]2c3cc(C(=O)N4CCCC4)n(CCc4ccccn4)c3C[C@H]2CN1C(=O)c1ccccc1	inactive	
O=C(NNC(=O)c1cc(-c2ccc(Cl)c(Cl)c2)nc2ccccc12)Nc1ccccc1	3.55 µM (active)	
COCCn1c(=O)c(-c2ccc(F)cc2)nc2cnc(N3CCOCC3)nc21	5.01 µM (active)	
COc1ccc(-n2c(=O)[nH]cc(C(=O)Nc3ccc4c(c3)OCCO4)c2=O)cc1	inactive	
COc1cccc2c1C(=O)c1c(O)c3c(c(O)c1C2=O)C[C@](O)(C(=O)CO)C[C@H]3O[C@@H]1C[C@H](N)[C@H](O)[C@H](C)O1		-12.4% [at 25.6 µM]
Cc1cnc(CNc2ccnc(-c3ccc(N(C)C)cc3)n2)cn1	2.51 µM (active)	
O=c1cnc2cnc(N3CCOCC3)nc2n1C1CC1	6.31 µM (active)	
CN(c1ccccc1)c1ccc(/C=c2\s/c(=C(/C#N)C(=O)C(C)(C)C)n(Cc3ccco3)c2=O)cc1	inactive	
NCCC(=O)O	inactive	
CCOc1ccc(S(=O)(=O)NCc2ccc(F)cc2)c2cccnc12	inactive	
COc1ccc(CC(=S)N2CCOCC2)cc1OC	inactive	
Cc1ccc([N+](=O)[O-])cc1NC(=S)NC(=O)CC(C)(C)C	2 µM (active)	
COC(=O)c1cc(OC)c(OC)cc1NC(=O)CSc1ccccc1	1.78 µM (active)	
O=C(O)CCC(O)=C1S(=O)(=O)OCCOS1(=O)=O		-21.5% [at 11.4 µM]
O=C(c1cnccn1)N1CCC2(CC1)CN(Cc1nccs1)C2	inactive	
O=c1cnc2cncnc2n1Cc1ccccc1	25.1 µM (active)	
CC1CCN(C(=O)c2ccc(COc3ccccc3Cl)o2)CC1	3.16 µM (active)	
COc1cc2cc3c4cc(OC)c(OC)cc4cc[n+]3c(C)c2cc1OC	inactive	
Cc1ccc(C(=O)NC(=S)Nc2cccc3nsnc23)cc1	inactive	
CCCCNCCOCCSc1ccc(Cl)cc1	12.6 µM (active)	
O=S(=O)(/N=C(/Nc1ccccn1)c1ccccc1)c1ccc(Cl)cc1	14.1 µM (active)	
COc1cccc(-c2cc(C(F)(F)F)nc(N3CCOCC3)n2)c1	0.794 µM (active)	
NCC[C@H](O)C(=O)N[C@H]1C[C@@H](N)[C@@H](O[C@H]2O[C@@H](CN)[C@@H](O)[C@@H](O)[C@@H]2O)[C@@H](O)[C@@H]1O[C@H]1O[C@@H](CO)[C@@H](O)[C@@H](N)[C@@H]1O	inactive	
Fc1ccccc1NC(=S)NCCc1ccccc1	5.62 µM (active)	
CSc1nncn1/N=C/c1ccc2c(c1)OCO2	4.47 µM (active)	
O=C(/C=C\c1ccccc1)c1ccccc1O		-10.2% [at 11.4 µM]

Compound	AC50	activity, negative = inhibition
Cc1cc(C)n2nc(SCN3C(=O)c4ccccc4C3=O)nc2n1		18.7% [at 11.4 µM]
C[C@H]1[C@@H](O)[C@@H](C)\C=C/C=C\C=C/C=C\C=C/C=C\C=C/[C@@H](O[C@H]2O[C@@H](C)[C@@H](O)[C@@H](N)[C@@H]2O)C[C@@H]2O[C@](O)(C[C@@H](O)C[C@@H](O)[C@@H](O)CC[C@@H](O)C[C@@H](O)CC(=O)O[C@H]1C)C[C@@H](O)[C@H]2C(=O)O (stereo in doubt)		-0.696% [at 25.6 µM]
Cc1nc2cnc(N3CCNCC3)nc2n(-c2ccccc2)c1=O	10 µM (active)	
CC(C)CCn1c(Oc2ccccc2Cl)nc2c1c(=O)n(C)c(=O)n2C	14.1 µM (active)	
O=C1COC(c2ccccc2O)=NN1CCCN1CCCC1		-13.6% [at 11.4 µM]
O=C(c1cc(C(F)(F)F)cc(C(F)(F)F)c1)N1CCC2(CC1)CCN(c1ncccn1)CC2	inactive	
NCCSCCC(=O)O		-2.89% [at 11.4 µM]
COc1cc(OC)cc(C(=O)NC(=S)Nc2ccc(Cl)c(C(=O)O)c2)c1	inactive	
CCN1C(=O)[C@H]2[C@H]3[C@H](O)[C@H](O)C/C(=N/OC[C@@H](C)[C@H](OCc4ccccc4)C(C)C)[C@@H]3CC[C@@H]2C1=O		-11.8% [at 11.4 µM]
COc1ccccc1CC(=O)O/N=C(\N)Cc1cccc2ccccc12	11.2 µM (active)	
COCCNC(=O)CCCCCn1c(=S)[nH]c2ccccc2c1=O	14.1 µM (active)	
O=C(Nc1cccc(NC(=O)c2ccccc2[N+](=O)[O-])n1)c1ccccc1[N+](=O)[O-]	8.91 µM (active)	
Cc1ccccc1-c1nccc(NCCN2CCOCC2)n1	5.01 µM (active)	
N#Cc1cccc(-c2ccc3ncnc(N4CCNCC4)c3c2)c1	0.631 µM (active)	
Cc1cc(=O)oc(C)c1C(=O)NCc1ccccc1	inactive	
Cc1cc(C(C)(C)C)cc(CNC2CCCCC2)c1O	3.16 µM (active)	
COc1ccc2oc(C(=O)c3ccccc3)c(N)c2c1	1.26 µM (active)	
CC(=O)Nc1cccc(N2C(=O)CCC2=O)c1	inactive	
CCN(CC)c1ccc(NC(=O)c2cccnc2)c(C)c1	inactive	
O=C(c1ccco1)N1CCC2(CC1)CCN(c1ccc(-c3ccccc3)cc1)CC2	inactive	
O=c1c(O)c(-c2cc(O)c(O)c(O)c2)oc2cc(O)cc(O)c12	5.01 µM (active)	
O=C(CCOc1ccccc1)Nc1ccccc1	8.91 µM (active)	
CCCN(CCC)S(=O)(=O)c1ccc(C(=O)O)cc1		0.818% [at 25.6 µM]
COc1cc(NS(=O)(=O)c2ccc(N)cc2)nc(OC)n1		1.22% [at 25.6 µM]
O=C(N/N=C\c1ccc2c(c1)CCC2)c1ccccc1O	2 µM (active)	
